A number with no mark means an inactive call. The source made the active and inactive calls. No rule for the calls is given here.

By IC50 is commonly meant the concentration at which inhibition is half-maximal.

The nature of this assay: xanthine oxidase superoxide generation blockade – biochemical, counter-screen for NOX1 inhibitor project, late-stage follow-up (AID 2556). The conditions noted are these: xanthine oxidase superoxide assay.
Regarding `COc1cc(-c2nc(-c3ccccc3)c(-c3ccccc3)[nH]2)ccc1O`, the IC50 is 11.2 µM. The result for `Cc1cc(Cl)ccc1NC(=S)NNC(=S)Nc1ccc(F)cc1` reads 11 µM.

Consider `O=C(Oc1ccccc1N1CCCCC1)c1sc2ccccc2c1Cl`, for which the IC50 is 11.1 µM. The result for `c1ccc2c(c1)Nc1nc3ccccc3nc1N2` reads 3.5 µM (active); that for `CN(C)c1ccc(NC(=O)Nc2ccc(OCc3ccccc3)cc2)cc1`, 2 µM (active). With `FC(F)(F)c1ccc2c(c1)Nc1ccccc1S2`, the IC50 is 20.7 µM.

For the origin of these results see PubChem BioAssay AID2556 (The Scripps Research Institute Molecular Screening Center, 2010).
